Measured values as given in PubChem BioAssay AID504834 (National Center for Advancing Translational Sciences (NCATS), 2011).
In all, about 320,000 compounds went through this assay and about 22,000 (6.9%) were called active. Entries that show only a call come without a potency. Not shown: some 27% with an inconclusive outcome. Calls come from the whole dose curve; as a rule, active = well fitted inhibition curve with a large enough effect; inconclusive = small, poorly fitted or top-dose-only effect, or another doubt; inactive = no such curve, though single readings can be large or run the other way. Many of the other results were omitted from the sample, so actives are more common in it than they were.

Assay: Primary qHTS for delayed death inhibitors of the malarial parasite plastid, 96 hour incubation
Conditions: P. falciparum luciferase reporter growth; series mostly up to 28.7 µM
How it was run: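 96 h incubation, 37 C, 5% CO2, of luciferase-reporter P. falciparum-infected RBCs (2% hematocrit, 0.05% parasitemia final) with test compounds; endpoint luminescence.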
Potency is the fitted concentration of half-maximal effect.

Q: For COc1cccc(C(C(=O)NC2CCCC2)N(C(=O)c2ccco2)c2cccc(C(C)=O)c2)c1OC (stereo not drawn), which Potency is on record?
A: Its Potency is “inactive”.

Q: With O=C(NC(=S)Nc1ccc(S(=O)(=O)Nc2ncccn2)cc1)c1cccc(Br)c1 as the compound, how does the Potency read?
A: The Potency was “inactive”.

Q: Which Potency does the source give for O=C(Nc1cccc(C(F)(F)F)c1)c1cc(Br)cc(Br)c1O here?
A: Its Potency is 15.1 µM (active).

Q: For OC(c1nc2ccc(F)cc2[nH]1)C(O)c1nc2ccc(F)cc2[nH]1 (stereo not drawn), which Potency is on record?
A: The Potency was “inactive”.

Q: Which Potency does the source give for Cc1ccccc1C(=O)Nc1ccccc1NC(=O)c1ccccc1C here?
A: The Potency was “inactive”.

Q: For OC(CNCc1ccc2c(c1)OCO2)COc1ccccc1 (stereo not drawn), which Potency is on record?
A: The Potency was “inactive”.

Q: With COc1ccccc1Nc1nc(N)nc(CSC(=S)N2CCOCC2)n1 as the compound, how does the Potency read?
A: The Potency was “inactive”.

Q: Which Potency does the source give for Cc1nc(C)c2c(c1C(F)(F)F)-c1ccccc1C2(F)F here?
A: Its Potency is 11.7 µM (active).

Q: Which Potency does the source give for O=C(O)c1c(NC(=O)N2CCCC2)sc2c1CCCC2 here?
A: Its Potency is “inactive”.

Q: For CN(C(=O)COC(=O)c1cc(-c2ccco2)nc2ccccc12)C1CCS(=O)(=O)C1 (stereo not drawn), which Potency is on record?
A: Its Potency is “inactive”.

Q: With Brc1ccc(OCCn2ccnc2)cc1 as the compound, how does the Potency read?
A: The Potency was “inactive”.

Q: With c1ccc(-c2nccc(-c3ccc(-n4cnc5ccccc54)cc3)n2)nc1 as the compound, how does the Potency read?
A: The Potency was 4.15 µM (active).

Q: For CCC(CC)C(=O)N1CC(=O)Nc2ccc(Br)cc2C1c1ccccc1 (stereo not drawn), which Potency is on record?
A: The Potency was 8.28 µM (active).

Q: Which Potency does the source give for Cc1cc2ncn(CCCCOc3ccccc3)c2cc1C here?
A: Its Potency is 14.7 µM (active).

Q: For CC(C)NC(=O)C(c1ccc(F)cc1)N(C(=O)CCC(=O)Nc1ccccn1)c1ccccc1F (stereo not drawn), which Potency is on record?
A: The Potency was “inactive”.

Q: With Cc1c(NC(=O)Nc2ccccc2)cccc1[N+](=O)[O-] as the compound, how does the Potency read?
A: The Potency was “inactive”.

Q: With Cc1csc(=O)n1CC(=O)OCC(=O)N(CC(C)C)c1c(N)n(Cc2ccccc2)c(=O)[nH]c1=O as the compound, how does the Potency read?
A: Its Potency is “inactive”.

Q: Which Potency does the source give for CS(=O)(=O)N1CCc2cc(C(=O)Nc3ccccc3Br)ccc21 here?
A: The Potency was “inactive”.

Q: For CCOc1ccc(N2CC(C(=O)NCc3ccccn3)CC2=O)cc1 (stereo not drawn), which Potency is on record?
A: The Potency was “inactive”.

Q: For CCOc1ccc(S(=O)(=O)NCCSc2ccccc2)cc1, which Potency is on record?
A: The Potency was “inactive”.

Q: With O=C(Cc1ccc(Cl)cc1)NC(=S)Nc1ccccc1O as the compound, how does the Potency read?
A: Its Potency is “inactive”.

Q: For CC(=O)NC1C(OCc2ccccc2)OC(COC(C)=O)C(OC(C)=O)C1OC(C)=O (stereo not drawn), which Potency is on record?
A: Its Potency is “inactive”.

Q: For CCCCN(C(=O)C1=NN(c2cc(C)ccc2C)C(=O)CC1)c1c(N)n(CCC)c(=O)[nH]c1=O, which Potency is on record?
A: The Potency was “inactive”.

Q: Which Potency does the source give for O=C(Nc1ncccc1O)c1ccc(S(=O)(=O)N2CCCC2)cc1 here?
A: Its Potency is 2.08 µM (active).

Q: For Cc1ccc(C2Nc3cccc4cccc(c34)N2)cc1, which Potency is on record?
A: Its Potency is “inactive”.

Q: With CCOC(=O)Cc1csc(NC(=O)CSc2nnc(-c3cccnc3)n2Cc2ccco2)n1 as the compound, how does the Potency read?
A: The Potency was “inactive”.

Q: Which Potency does the source give for Cn1c2c(c(=O)n(C)c1=O)C(c1cccc([N+](=O)[O-])c1)Nc1ccccc1O2 (stereo not drawn) here?
A: Its Potency is “inactive”.

Q: For Cc1ccc(S(=O)(=O)N(CC(O)CN2C(=O)NC(C)(C)C2=O)c2cccc([N+](=O)[O-])c2)cc1 (stereo not drawn), which Potency is on record?
A: Its Potency is “inactive”.

Q: For CC1(C)O[C@@H]2[C@H](O1)[C@@H](COS(=O)(=O)O)O[C@H]2n1cnc2c(=O)[nH]cnc21, which Potency is on record?
A: The Potency was “inactive”.

Q: Which Potency does the source give for Cc1ccccc1CSCCNC(=O)c1ccc(Cl)c(S(=O)(=O)N2CCOCC2)c1 here?
A: Its Potency is 13.1 µM (active).

Q: For O=C(CCc1nnc(Cc2ccc3c(c2)OCO3)o1)NCCc1ccccc1Cl, which Potency is on record?
A: The Potency was “inactive”.

Q: With CCO[C@H]1OC(C(=O)N2CCOCC2)=C[C@@H](c2ccc3c(c2)OCO3)[C@@H]1CCCO as the compound, how does the Potency read?
A: Its Potency is “inactive”.

Q: For CCCCN(CC)C(=O)c1ccc2c(c1)OCO2, which Potency is on record?
A: Its Potency is “inactive”.

Q: With Cc1ccc(SCCSc2ncccn2)cc1 as the compound, how does the Potency read?
A: Its Potency is “inactive”.

Q: Which Potency does the source give for CC(=O)Oc1ccc(N(C(C)=O)S(=O)(=O)c2ccc3ccccc3c2)cc1Br here?
A: Its Potency is “inactive”.

Q: Which Potency does the source give for COc1ccc(Cn2c(=S)[nH]c3cc(C(=O)N4CCCCC4)ccc3c2=O)cc1 here?
A: The Potency was “inactive”.

Q: Which Potency does the source give for COc1ccc(CNC(=O)c2ccc(Br)s2)cc1OC here?
A: Its Potency is “inactive”.

Q: For C=CCn1c(CNS(=O)(=O)c2ccc(Br)cc2)nnc1SC, which Potency is on record?
A: Its Potency is “inactive”.

Q: With O=C(Nc1ccc2c(c1)OCCO2)C1CCCN(c2ncccn2)C1 (stereo not drawn) as the compound, how does the Potency read?
A: The Potency was “inactive”.

Q: With O=C(NCc1cccc(Cl)c1)C1CCC(=O)N(C2CC2)C1 (stereo not drawn) as the compound, how does the Potency read?
A: The Potency was “inactive”.

Q: With CCN(Cc1ccccc1)S(=O)(=O)c1cc2c3c(c1)CCN3C(=O)CC2 as the compound, how does the Potency read?
A: Its Potency is “inactive”.

Q: With COc1ccc(/C=N/n2nnnc2N)cc1OC as the compound, how does the Potency read?
A: The Potency was “inactive”.

Q: For COc1ccccc1OCCCC(=O)Nc1ccc2c(c1)OCCO2, which Potency is on record?
A: Its Potency is “inactive”.

Q: Which Potency does the source give for CN1CCN(C(=O)C(=O)c2cn(CC(=O)N3CCCC3)c3ccccc23)CC1 here?
A: The Potency was “inactive”.

Q: For Cc1ccc(C(=O)N/C(=C\c2cn(S(=O)(=O)N(C)C)c3ccccc23)C(=O)N2CCCC2)cc1, which Potency is on record?
A: The Potency was “inactive”.

Q: Which Potency does the source give for COCCN(C(=O)CCC(=O)Nc1ccccn1)C(C(=O)NCCC(C)C)c1ccc(OC)cc1 (stereo not drawn) here?
A: The Potency was 0.522 µM (active).

Q: Which Potency does the source give for Cc1ccccc1OCC(=O)Nc1ccc2c(c1)ncn2C here?
A: The Potency was “inactive”.

Q: For CCOC(=O)c1cccc(NC(=O)CCc2nnc3ccc(N4CCOCC4)nn23)c1, which Potency is on record?
A: The Potency was “inactive”.

Q: With Cc1cccn2c(=O)c3cc(C#N)c(=O)n(CCCN4CCOCC4)c3nc12 as the compound, how does the Potency read?
A: The Potency was 2.62 µM (active).

Q: Which Potency does the source give for O=c1o[nH]c(-c2ccccc2)c1N=Nc1c(F)cccc1Cl here?
A: The Potency was “inactive”.

Q: Which Potency does the source give for Cc1cccn2c(=O)c3cc(C(=O)NC4CCCCC4)sc3nc12 here?
A: The Potency was “inactive”.

Q: With O=C1NS(=O)(=O)c2ccccc21 as the compound, how does the Potency read?
A: Its Potency is “inactive”.

Q: Which Potency does the source give for COc1ccc(OC)c(C(C)NC(=S)Nc2ccc(S(=O)(=O)Nc3ncccn3)cc2)c1 (stereo not drawn) here?
A: The Potency was “inactive”.

Q: With CCOC(=O)C1=C(CN2CCCCCC2)NC(=O)NC1c1cccc([N+](=O)[O-])c1 (stereo not drawn) as the compound, how does the Potency read?
A: Its Potency is “inactive”.

Q: Which Potency does the source give for NC(=O)c1nsc(C(=O)N(CCCN2CCOCC2)C(C(=O)NC2CCCCC2)c2ccc(Cl)cc2)c1N (stereo not drawn) here?
A: Its Potency is “inactive”.

Q: Which Potency does the source give for C[C@@]12C(=O)N(c3cccc(Br)c3)C(=O)N1[C@H](c1ccc(Cl)cc1)[C@@H]1C(=O)N(C3CCCCC3)C(=O)[C@@H]12 here?
A: The Potency was 16.5 µM (active).

Q: Which Potency does the source give for Cc1ccc(CNC(=O)CC(NC(=O)c2ccccc2)c2ccccc2)cc1 (stereo not drawn) here?
A: The Potency was “inactive”.

Q: Which Potency does the source give for Cc1ccc(OCC(=O)Nc2ccc(C(=O)O)cc2NC(=O)COc2ccc(C)c(C)c2)cc1C here?
A: The Potency was “inactive”.

Q: For O=C(c1cccc(N2CCCC2=O)c1)N1CCOCC1, which Potency is on record?
A: Its Potency is 6.57 µM (active).

Q: Which Potency does the source give for COc1ccc(/C=C/C(=O)NC(=S)NN2CCCCC2c2cccnc2)cc1 (stereo not drawn) here?
A: Its Potency is 13.1 µM (active).

Q: With COc1ccc(NC(=O)CCC(=O)Nc2cc(OC)c(NC(=O)c3ccco3)cc2OC)c(OC)c1 as the compound, how does the Potency read?
A: Its Potency is “inactive”.

Q: With CCOC(=O)c1c(C)[nH]c(C(=O)OCC(=O)N2CCCC2=O)c1C as the compound, how does the Potency read?
A: The Potency was “inactive”.

Q: Which Potency does the source give for O=C(NCC(=O)N1CCC2(CC1)NCCc1[nH]cnc12)c1ccc(Br)cc1 here?
A: Its Potency is “inactive”.
